Assay results taken from PubChem BioAssay AID488857 (Sanford-Burnham Center for Chemical Genomics, 2010).
Screen size: about 1,400 compounds; about 560 (40%) were called active. The set was probably picked from earlier hits. This is one part of the list. A number with no mark means an inactive call.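 How the source made its calls: active means mean inhibition over duplicate tests at 10 µM above 50%; inactive means the rest.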

Assay: ASC/caspase-1 reporter retest in S. cerevisiae at one dose, specificity check for NALP1 project (AID 488857)
Settings: S. cerevisiae ASC/Caspase-1, beta-galactosidase luminescence, 24 h; at 10 µM; hits give high values

Structure (SMILES)	inhibition
Cc1ccc(-c2nc3cnccn3c2Nc2c(C)cccc2C)o1	54.5% (active)
O=S(=O)(CC(CN1CCCC1)N1CCCC1)c1ccc2ccccc2c1 (stereo unspecified)	30.2%
CCOc1ccc(NC(=O)c2cc3c(C)nc4ccccc4c3o2)cc1	33.2%
C(=C\c1nc(N2CCCC2)c2ccccc2n1)/c1ccccc1	91.5% (active)
COc1cc(OC)c(-c2nnc(-c3ccc(OC)c(OC)c3OC)o2)cc1OC	31%
CSCCNC(C)=O	17%
CCOC(=O)c1cc(-c2ccc(OC)cc2)nc2c1c(C)nn2CCC#N	49.6%
O=C(Cc1noc2ccccc12)Nc1ccc(Cl)cc1	61.3% (active)
CC(C)NC(=O)CSc1nc(-c2ccccc2)cs1	52% (active)
COc1ccc(NC(=O)N2CCC(CO)(CC3CCCCO3)CC2)c(OC)c1 (stereo unspecified)	40.4%
COc1ccc2[nH]c3c(C)c4ccncc4c(C)c3c2c1	98.8% (active)
Cc1nc(-c2ccccc2)sc1C(=O)CSc1ccccc1	46.5%
Fc1ccc(Nc2ccnc(Nc3ccc(F)cc3)n2)cc1	46.8%
Cc1cc(C)cc(OCc2nnc(SCC(=O)OC(C)C)o2)c1	61.5% (active)
COc1ccccc1CN(Cc1nc2ccccc2c(=O)[nH]1)C(=O)Nc1ccccc1	46.4%
CCOc1ccccc1C(=O)Nc1cnn(Cc2ccc(F)cc2)c1	61.2% (active)

Structure (SMILES)	inhibition
Clc1ccc(OCCN2CCCCC2)cc1Cl	57.7% (active)
O=C1c2ccccc2C(Nc2ccc(Cl)cn2)N1Cc1ccccc1 (stereo unspecified)	52.1% (active)
Cn1cnc([N+](=O)[O-])c1S(=O)(=O)c1ccc(Cl)cc1	13.2%
Cc1cccc(C)c1NC(=O)CSc1nc2ccccc2c(=O)[nH]1	34.6%
Cc1sc(NC(=O)c2cc3ccccc3oc2=O)c(C(=O)OC(C)C)c1-c1ccccc1	36%
COc1cc(OC)nc(-n2ncc(Br)c(Br)c2=O)n1	51.4% (active)
COC(=O)c1ccc(/C=C(\C#N)C(=O)NC(C)c2ccccc2)cc1 (stereo unspecified)	43.5%
CCOC(=O)c1c(C)n(C)c2cc(-c3ccc(C)cc3)c(O)cc12	41.5%
COC(=O)c1cc(=O)n(-c2ccccc2)c(=Nc2ccccc2)s1	61.7% (active)
Cc1ccc(/C(N)=N/OC(=O)c2ccc(Cl)cc2Cl)cc1	46.2%
CC1(C)CC(=O)c2c(-c3cccs3)n[nH]c2C1	44.1%
COC(=O)c1ccccc1SC1CC(=O)N(c2cccc(C)c2)C1=O (stereo unspecified)	37.6%
Oc1c(CN2CCCCC2)cc(Br)c2cccnc12	49%
CC(=O)c1c(C)oc2c1C(=O)c1ccccc1C2=O	74.2% (active)
CCCOc1ccc(C(=O)NC(C)C(=O)O)cc1 (stereo unspecified)	40.4%
